According to PubChem BioAssay (EPA / NIEHS):
Several values for one entry are separate records, joined by “and”; a condition that tells them apart may be missing. Equal values may be shown once. Activity calls are given as the source filed them. How the source made its calls: active means hit-call score of the fitted dose curve at least 0.9, where 1 is the maximum; inactive means score below 0.9.

Test: BSK_MyoF_SRB: Viability Assessment in the BioMAP Diversity Plus: MyoF Assay (AID 2284267)
Conditions: primary human lung fibroblasts
Procedure: BSK_MyoF is a cell-based, multiplexed-readout assay that uses lung fibroblasts, […], with measurements taken at 24 hours after chemical dosing in a microplate: 96-well plate.BSK_MyoF_SRB is an assay component measured in the BSK_MyoF assay. It measures 0.1% sulforhodamine related to cell death using Sulforhodamine staining technology.Data from the assay component BSK_MyoF_SRB was analyzed at the endpoint, BSK_MyoF_SRB, in the positive analysis fitting direction relative to DMSO as the negative control and baseline of activity. Using a type of viability reporter, gain or loss-of-signal activity can be used to understand protein changes. To generalize the intended target to other relatable targets, this assay endpoint is annotated to the 'cell morphology' intended target family, where the subfamily is 'cell conformation'.
The levels of cell surface (or secreted, indicated by the prefix "s") biomarker endpoints were measured by ELISA. Overt cytotoxicity to cells in confluent adherent cultures (all systems other than the BT system) was assessed by measuring total protein levels using sulforhodamine B (SRB) staining in parallel cultures at the time of biomarker measurements, indicated as SRB endpoints. For proliferation assays for adherent cell types, individual cell types are cultured at sub-confluence and relative cell numbers quantified by SRB staining at time points optimized for each system (48 h: 3C and CASM3C systems; 72 h: BT and HDF3CGF systems; 96 h: SAg system). SRB was performed by staining cells with 0.1% SRB after fixation with 10% TCA and reading wells at 560 nm.Viability and proliferation of PBMC (T cells) was quantified by Alamar Blue reduction for the SAg and BT systems. For PBMC viability (referred to as PBMC Cytotoxicity within the assay endpoint names), cells were plated (75,000/well in a 96-well plate) and then chemical samples added for 1 h before addition of activators, SEB and TSST-1 (20 ng/mL final concentration each). Cells were incubated for 90 h. Then, Alamar Blue (20 uL/well) (Invitrogen, Cat DAL1100) was added for 6 h, and the plates were read with a fluorescence microplate reader at 546/580 nm (excitation/emission). For PBMC proliferation, cells were plated and activated as above but incubated for only 16 h prior to addition of Alamar Blue. Plates were read after 6 h.

Question: With CC1(C)CC(O)CC(C)(C)N1[O] as the compound, how does the outcome read?
Answer: inactive

Question: Which outcome does the source give for CCN1CN(CC)CN(CC)C1 here?
Answer: inactive

Question: Which outcome does the source give for CCCCCCCCC(CO)CCCCCC (stereo not given) here?
Answer: inactive

Question: For COc1ccc(C(=O)c2ccccc2)c(O)c1, which outcome is on record?
Answer: inactive

Question: Which outcome does the source give for CCCCCCOC(=O)CCCCC(=O)OCCCCCC here?
Answer: inactive

Question: For CC/C=C\C/C=C\C/C=C\CCCCCCCC(=O)OC, which AC50 is on record?
Answer: 10.4 µM (active)

Question: For CC(Cl)COP(=O)(OCC(C)Cl)OCC(C)Cl (stereo not given), which outcome is on record?
Answer: inactive

Question: For CCCCCCCO, which outcome is on record?
Answer: inactive

Question: For C=CC(=O)OCCCCCCOC(=O)C=C, which AC50 is on record?
Answer: 20 µM (active)

Question: For O=C(O)C(F)(F)C(F)(F)C(F)(F)C(F)(F)C(=O)O, which outcome is on record?
Answer: inactive

Question: Which outcome does the source give for C=CC(=O)NC(C)(C)C here?
Answer: inactive

Question: With CC1=CC=C(C(C)C)CC1 as the compound, how does the outcome read?
Answer: inactive

Question: For CCOC(=O)C1=NN(c2ccc(Cl)cc2Cl)C(C)(C(=O)OCC)C1 (stereo not given), which outcome is on record?
Answer: inactive

Question: Which outcome does the source give for CCCCC1C(=O)N(c2ccccc2)N(c2ccccc2)C1=O here?
Answer: inactive

Question: Which outcome does the source give for CC(C)[N+](C)(CCOC(=O)C1c2ccccc2Oc2ccccc21)C(C)C here?
Answer: inactive

Question: Which AC50 does the source give for Clc1cc(Cl)c(Cl)c(Cl)c1Cl here?
Answer: 20 µM (active)

Question: Which outcome does the source give for O=C1CCCCCCCCCCC1 here?
Answer: inactive

Question: For CCc1cccc(C)c1N(C(=O)CS(=O)(=O)O)C(C)COC (stereo not given), which outcome is on record?
Answer: inactive

Question: For C=CC(=O)OCCCCCCCC(C)C, which outcome is on record?
Answer: inactive

Question: Which outcome does the source give for CCOC(=O)/C=C\C(=O)OCC here?
Answer: inactive

Question: With CCNc1nc(NC(C)(C)C)nc(OC)n1 as the compound, how does the outcome read?
Answer: inactive

Question: With CC/C=C\CCOC(=O)c1ccccc1O as the compound, how does the AC50 read?
Answer: 37 µM (active)

Question: Which AC50 does the source give for Oc1c(Cl)cc(Cl)c(Cl)c1Cl here?
Answer: 26.6 µM (active)

Question: With CCCCCC1=CCCC1=O as the compound, how does the outcome read?
Answer: inactive

Question: For C[N+](C)(C)CCCNS(=O)(=O)C(F)(F)C(F)(F)C(F)(F)C(F)(F)C(F)(F)C(F)(F)C(F)(F)C(F)(F)F, which AC50 is on record?
Answer: 37.6 µM (active) and 38.7 µM (active)

Question: For CC(C)CCCCCOC(=O)CS, which outcome is on record?
Answer: inactive

Question: For CCCCCCCCCCCC(C)=O, which outcome is on record?
Answer: inactive

Question: Which outcome does the source give for Fc1ccc(Br)cc1 here?
Answer: inactive

Question: For CCCCCCC=O, which outcome is on record?
Answer: inactive

Question: With C=CCCCCCCCCC=O as the compound, how does the outcome read?
Answer: inactive

Question: For O=C(Oc1ccccc1)c1ccccc1C(=O)Oc1ccccc1, which outcome is on record?
Answer: inactive

Question: For Cc1c(O)cccc1O, which outcome is on record?
Answer: inactive

Question: For C=CC(=O)OCC(C)OCC(C)OCC(C)OC(=O)C=C (stereo not given), which AC50 is on record?
Answer: 33.2 µM (active)

Question: With C=C(C)C(=O)OCCCCCCCCCCCC as the compound, how does the outcome read?
Answer: inactive

Question: For CC(c1cc(C(C)(C)C)cc(C(C)(C)C)c1O)c1cc(C(C)(C)C)cc(C(C)(C)C)c1O, which outcome is on record?
Answer: inactive

Question: For Nc1cccc(N)n1, which outcome is on record?
Answer: inactive

Question: Which outcome does the source give for CCC1(C)C(=O)N(Cl)C(=O)N1Cl (stereo not given) here?
Answer: inactive

Question: For CC(C)c1cccc(C(C)C)c1N, which outcome is on record?
Answer: inactive

Question: With O=C1CCCCCCCCCCCN1 as the compound, how does the outcome read?
Answer: inactive

Question: With COc1ccc(C(=O)/C(Br)=C\C(=O)O)cc1 as the compound, how does the outcome read?
Answer: inactive
